According to publication PMC4336329 (PLoS ONE, 2015):
Among all 310,000 compounds or so, about 14,000 (4.5%) showed an effect of 50% or more. The effect is printed as a negative number. Only a selection was taken, and strong results are over-represented in it overall.

Each molecule was assayed against human ether-à-go-go-related gene (hERG) potassium channel (human, UniProt Q12809) (assay: primary screen, population patch clamp on CHO cells stably expressing hERG; higher = less effect of the substance).
Sequence of human ether-à-go-go-related gene (hERG) potassium channel (Q12809 whole entry, looked up): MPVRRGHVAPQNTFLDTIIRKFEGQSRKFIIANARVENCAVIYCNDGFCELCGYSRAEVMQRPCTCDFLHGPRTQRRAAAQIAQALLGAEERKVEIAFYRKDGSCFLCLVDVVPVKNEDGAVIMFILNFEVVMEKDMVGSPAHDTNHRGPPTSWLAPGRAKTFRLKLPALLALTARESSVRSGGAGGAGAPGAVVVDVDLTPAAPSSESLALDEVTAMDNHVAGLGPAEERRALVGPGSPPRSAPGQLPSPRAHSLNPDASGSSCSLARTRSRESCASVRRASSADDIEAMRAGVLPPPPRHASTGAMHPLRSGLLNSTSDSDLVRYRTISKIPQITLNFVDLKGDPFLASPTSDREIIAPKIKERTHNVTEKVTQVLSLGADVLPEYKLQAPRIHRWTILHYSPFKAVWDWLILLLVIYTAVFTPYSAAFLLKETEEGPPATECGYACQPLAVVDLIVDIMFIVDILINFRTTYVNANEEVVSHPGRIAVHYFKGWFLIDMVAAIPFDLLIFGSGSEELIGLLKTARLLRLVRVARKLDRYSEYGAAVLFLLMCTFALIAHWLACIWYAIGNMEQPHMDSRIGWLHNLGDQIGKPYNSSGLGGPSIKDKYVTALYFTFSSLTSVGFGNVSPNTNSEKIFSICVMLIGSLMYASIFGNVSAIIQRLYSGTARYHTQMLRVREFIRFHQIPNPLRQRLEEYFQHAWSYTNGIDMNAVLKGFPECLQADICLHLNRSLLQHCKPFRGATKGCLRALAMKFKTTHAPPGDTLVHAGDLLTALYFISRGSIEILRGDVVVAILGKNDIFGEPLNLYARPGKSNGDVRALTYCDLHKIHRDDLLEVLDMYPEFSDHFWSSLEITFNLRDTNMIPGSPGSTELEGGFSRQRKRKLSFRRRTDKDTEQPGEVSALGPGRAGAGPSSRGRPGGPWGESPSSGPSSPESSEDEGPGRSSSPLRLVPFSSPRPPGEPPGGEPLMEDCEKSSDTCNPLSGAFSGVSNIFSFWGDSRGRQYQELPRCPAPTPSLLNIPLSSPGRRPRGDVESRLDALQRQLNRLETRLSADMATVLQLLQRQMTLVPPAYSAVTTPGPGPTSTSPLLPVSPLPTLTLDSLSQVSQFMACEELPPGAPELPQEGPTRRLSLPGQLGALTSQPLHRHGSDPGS
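Further: peak tail current of the secondary pulse compared with the same well before compound.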

SMILES	hERG current change (%, negative = inhibition) at 10uM [%]
CCN(CC)S(=O)(=O)c1ccc(N2CCOCC2)c(NC(=O)c2ccc(F)cc2)c1	-72.3
COc1ccc(C2CC(=O)C(C=NCCN3CCN(C(=S)Nc4ccccc4)CC3)=C(O)C2)cc1OC (stereo not drawn)	-20.1
O=C(O)c1ccccc1C(=O)NC1CCN(c2nccc(C(F)(F)F)n2)CC1	9.16
O=C(CSc1ncnc2ccccc12)NCc1ccc2c(c1)OCO2	-16.9
COc1cccc(NC(=O)[C@@H]2CCCN2S(=O)(=O)c2cccc3cccnc23)c1	-5.87
COc1cccc(/C=N/NC(=O)CNC(=O)c2ccc(S(=O)(=O)N3CCOCC3)cc2)c1OC	-4.96
CCOc1ccc(C(c2nnnn2C(C)(C)C)N2CCN(C(=O)c3ccco3)CC2)cc1 (stereo not drawn)	-69.3
Cc1cc(NC(=O)COC(=O)CC2CCCC2)c([N+](=O)[O-])cc1C	9.34
Cc1ccccc1CNC(=O)CCC(=O)N1CCOc2ccccc21	7.41
C=CCn1c(=N)n(CC(O)c2ccco2)c2ccccc21.Cl (stereo not drawn)	-23.1
Cc1ccc2c(c1)N(C(=O)CCC(=O)NCCCN1CCC(Cc3ccccc3)CC1)CCO2	-77.1
O=C(Nc1ccccc1C(F)(F)F)N1CCN(c2ccccn2)CC1	9.98
COc1ccc2c(c1)[C@@H]1[C@H](CO2)[C@H](c2ccccc2)[C@]2(C)C(=O)NCC(=O)N12	4.48
C[C@@H]1NC(=O)c2cc([N+](=O)[O-])cc(I)c2NCC[C@@H](C(N)=O)NC(=O)[C@H](CC(N)=O)NC1=O	11.2
COc1cc(CN2CCN(CC3CC3)CC2CCO)cc(OC)c1 (stereo not drawn)	2.79
CCN1CCN(C(=O)Cc2ccccc2OC)CC1	13.3
COc1ccc(N2CC(C(=O)N[C@@H](C)C(=O)NC3CCCC3)CC2=O)cc1 (stereo partly drawn)	15.7
Cl.O=C(COc1ccc(Cl)cc1)NCCN1CCCC1	-40
COc1ccc(NC(=O)CN2C(=O)NC(c3ccccc3)(c3ccccc3)C2=O)cc1	-55

SMILES	hERG current change (%, negative = inhibition) at 10uM [%]
Cn1c2ccccc2c2c(C(=O)NCc3ccco3)cn(C3CCCCC3)c(=O)c21	-33.4
Cc1ccc(-n2cc(CNCCCn3cccn3)c(-c3cccc(C)c3)n2)cc1	-71.6
CC1=CC(C)(C)Nc2ccc(OC(=O)CN3C(=O)c4ccccc4C3=O)cc21	15
N/C(=N\OC(=O)COc1ccccc1)c1ccc(Cl)cc1	2.9
Cc1[nH]nc2c1C(c1ccsc1C)C(C#N)=C(N)O2 (stereo not drawn)	2.25
CCOC(=O)C1CCCN(CCC(=O)Nc2cc(C)ccc2C)C1.Cl (stereo not drawn)	-67.2
COc1ccc(-[n+]2c(-c3ccccc3)cc(-c3ccc(C)cc3)cc2-c2ccccc2)cc1.[O-][Cl+3]([O-])([O-])[O-]	-77.7
O=C(Nc1ccc(NC(=O)C2CCCCC2)cn1)c1ccco1	4.68
Cc1cc(NNC(=O)Nc2cccc(Cl)c2)nc2c1c(C)nn2C	3.56
S=C(Nc1ccc(Cl)cc1)N(CCCN1CCOCC1)Cc1ccco1	-26
Nc1nc(NC(=O)/C=C/c2ccc(F)cc2)nn1-c1ccccc1	-53.4
OC(COc1ccc(CNCc2cccnc2)cc1)CN1CCc2ccccc2C1 (stereo not drawn)	-13.5
CCCCn1cnc2cc(NCc3cccc(OC)c3O)ccc21	-51.2
CC1=C(C#N)C(=O)N(C2CCS(=O)(=O)C2)C(=O)/C1=C\c1ccco1 (stereo not drawn)	7.81
CCCOc1ccc(C(=O)Nc2ccc3c(c2)OCO3)cc1	16.1
COc1ccc(CNC(=O)c2cc3c(=O)n4cccc(C)c4nc3n(CC3CCCO3)c2=N)cc1 (stereo not drawn)	-77.2
Cc1ccc(S(=O)(=O)NCCCNc2ccc([N+](=O)[O-])cc2)cc1	-65.2
Clc1ccc(N2CCN(Cc3ccco3)CC2)cc1	-14.2
CS(=O)(=O)c1ccc(-c2cccc(NC(=O)COc3ccccc3)c2)nn1	-3.45

SMILES	hERG current change (%, negative = inhibition) at 10uM [%]
O=C(CCCc1ccccc1)N1CCc2ccccc21	10.1
CCC(C)c1ccccc1NC(=O)C(C)NCCN(C)C.O=C(O)C(=O)O (stereo not drawn)	10.3
CCc1ccc(C(=O)COC(=O)CNC(=O)c2ccc(Br)o2)cc1	-64
Cc1ccccc1N1CCN(C2CCCN(C(=O)c3csc(C(C)C)n3)C2)CC1 (stereo not drawn)	-43
Cc1ccc2[nH]c(=O)c(NC(N)=S)nc2c1	14
O=C(OCCOCCN=C1NS(=O)(=O)c2ccccc21)C1CC(=O)N(c2ccccc2)C1 (stereo not drawn)	13.1
Cc1ccc2oc(=O)c3cc(C(=O)NCCCN4C(C)CCCC4C)sc3c2c1 (stereo not drawn)	-61.6
C[C@]12CC[C@@H](O)C[C@@H]1CC[C@@H]1[C@@H]2CC[C@]2(C)C(=O)CC[C@@H]12	5.99
CN(Cc1cccc(F)c1)C(=O)c1cc(S(=O)(=O)N2CCOCC2)ccc1N1CCCC1	-24.5
O=C(O)CCCC(=O)Nc1ccc(N=Nc2ccccc2)cc1	14.5
Cc1ccc(C(=O)OCC(=O)Nc2ncc(Cl)cc2Cl)cc1NC(=O)c1ccco1	-48.7
C/C(=N\NC(=O)c1[nH]c2c([N+](=O)[O-])cc(C)cc2c1-c1ccccc1)c1cccnc1	6.67
CCn1c(SCc2nc3ccccc3s2)nnc1-c1ccccc1	-11
COc1ccc(-c2cn[nH]c2-c2ccc(OCC(=O)NN)cc2O)cc1	17.4
CC(=O)Nc1ccc(NC(=O)/C=C/c2ccc3c(c2)OCO3)cc1	13
CCNC(=S)NC1CC2CCC(C1)N2Cc1ccccc1 (stereo not drawn)	-20.3
COc1ccc2c(c1OC)C(=O)OC2Nc1nc(-c2ccc(-c3ccccc3)cc2)cs1 (stereo not drawn)	17
Cc1ncoc1C(=O)N1CCc2c([nH]c3ccccc23)C1C1CCCCC1 (stereo not drawn)	1.89
CCOc1cc(Br)c(C=O)cc1OCC	22.1
